In PubChem BioAssay (NCI) one finds growth data, which are given here for 37 compounds.

The panel holds about 83,000 compounds, 20% with a hit somewhere; the sample as a whole holds those more often.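 A percent growth of 40 corresponds to 60% growth inhibition; 0 means no net growth; -100 means all cells died. Active threshold: below 10.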 Unmarked numbers belong to inactive results. Activity calls are given as the source filed them.

One experiment relates to BT-549 breast. Put plainly: NCI-60 one-dose screen, 48 h (100 = growth as untreated, 0 = no growth, -100 = all killed). The conditions noted are these: 10 µM unless noted.
For the compound `O=C(Nc1nc2ccc(C(F)(F)F)cc2s1)c1cc(Cl)ccc1O`, the growth was -8.57% (active).

For `NC(N)=NC(N)=Nc1cc2ccccc2c2ccccc12`, the growth is 36.1%.

`CC(=O)Oc1c2c(nc3c1c1ccccc1n3Cc1ccccc1)-c1ccccc1C2`: the growth is 104%.

Take `CN1C(=O)c2cc(Cl)nc3c(NC(=O)c4cccc(Cl)c4)c(Cl)c(NC(=O)c4cccc(Cl)c4)c1c23`: the growth was -8.59% (active).

As for `CCOCCc1c(O)nc(SC)[nH]c1=O`, the growth was 110%.

Take `COc1ccc2[nH]c(=O)c(/C=C/C(=O)/C=C/c3ccc(O)c(OC)c3)cc2c1`: the growth is -22.8% (active).

On to `CCOC(=O)c1c(C)nc2c(c1N)/C(=C/c1cccs1)C(=O)N2Cc1ccccc1`, for which the growth was 73.6%.

Take `O=C(CCc1nnc2sc(OCc3ccccc3)nn12)c1nc2ccc([N+](=O)[O-])cc2[nH]1`: the growth is 102%.

In the case of `COc1ccc2c(c1)Oc1nc(N)c(C#N)c(N)c1C2Sc1ccc(O)cc1` (centres undefined), the growth is 92.4%.

As to `O=C(Nc1nccs1)c1noc2ccccc12`, the growth is 102%.

As to `Cc1cccc(C)c1NCc1nnc(-c2ccco2)o1`, the growth is 99%.

In the case of `CCOC(=O)C1=C(C)n2nc(CC#N)c(C#N)c2NC1c1ccc(Cl)cc1` (centres undefined), the growth was 92%.

With `CCOc1ccccc1C(=O)/C=C/c1cc2ccccc2[nH]c1=O`, the growth was -19.2% (active).

For the compound `COc1cc(NC(=O)Nc2cnc(Nc3ccc(N4CCOCC4)cc3)nc2Oc2ccc(F)cc2)cc(OC)c1`, the growth is 98.2%.

Regarding `Cc1cc(Cl)cc(CN(Cc2ccccc2)Cc2c(O)ccc3ccccc23)c1O`, the growth is 99%.

On to `NC[C@@H]1CCN(c2cc3c(cc2F)c(=O)n(N)c(=O)n3Cc2ccc(-c3ccccc3)cc2)C1`, for which the growth is 69.3%.

For `O=C(/C(=C/c1ccc([N+](=O)[O-])cc1)SCc1ccc(F)cc1)c1ccc(Cl)cc1`, the growth was 84.9%.

For the compound `COc1ccc(Cl)c([N+](=O)[O-])c1`, the growth was 104%.

With `COc1cc(C)ccc1Oc1nc(Nc2ccc(N3CCOCC3)cc2)ncc1N=Cc1cc(C(F)(F)F)cc(C(F)(F)F)c1`, the growth was 89.4%.

In the case of `c1ccc(-c2cn3ccnc3c(-c3ccc4c(c3)ncn4C3CCCCC3)n2)cc1`, the growth was 99.6%.

Turning to `Nc1c(C(=O)Nc2cccc3ccccc23)sc2nc3c(cc12)COCC3`, the growth was 51.3%.

Turning to `O=C1CCC23OC(C(O)c4ccccc4N12)C1C(Br)=NOC13` (centres undefined), the growth is 102%.

Consider `O=Cc1[nH]c(Sc2ccccc2)c2ccccc12`, for which the growth is 53.4%.

As to `CCOC(=O)c1sc(/N=C2\NC(=O)/C(=C/c3ccc(N4CCN(C)CC4)cc3)S2)nc1C`, the growth was 95%.

Regarding `COc1cc(C2=NN(c3ccccc3)C(c3cccc(Nc4ccnc5cc(C(F)(F)F)ccc45)c3)C2)cc(OC)c1OC` (centres undefined), the growth was 114%.

Regarding `COc1ccc(-c2cc(-c3nnc(SCC(=O)Nc4ccc(/C(C)=N\O)cc4)n3-c3ccccc3)c3cc(OC)ccc3n2)cc1`, the growth was 63.7%.

For the compound `COc1ccc(OCC(=O)OC(C)C)cc1`, the growth is 109%.

`CC1=C(CCCOC(=O)NCCCl)C2=C(C)C3(CC3)[C@@](C)(O)C(=O)C2=C1`: the growth was 17.5%.

For `Nc1ccccc1NS(=O)(=O)c1ccc(Cl)cc1`, the growth was 101%.

As to `N#Cc1ccc(C2C3=C(CCCC3=O)OC3=C2C(=O)c2ccccc2C3=O)cc1` (centres undefined), the growth was 91.9%.

As for `C=CCn1c(SCC(=O)Nc2ccc(C(=O)/C=C/c3cc(OC)c(OC)c(OC)c3)cc2)nnc1-c1ccccc1`, the growth was 95.5%.

For the compound `NS(=O)(=O)c1ccc(C2C3=C(CCCC3=O)OC3=C2C(=O)c2ccccc2C3=O)cc1` (centres undefined), the growth was -99.8% (active).

Take `COc1ccc2nc3nc4ccc[nH]c4cc3c2c1`: the growth is 84.1%.

With `COc1ccc(Nc2nc(SCC(C)C)nc(-c3ccc(F)cc3)c2C#N)cc1`, the growth was 75.5%.

Turning to `NC(=O)CN1C(=O)c2ccccc2C1=O`, the growth is 86.6%.

Take `COc1cccc(C(=O)OCCn2nc3c4c(cccc42)C(=O)c2ccccc2-3)c1O`: the growth is 52.8%.

Consider `c1ccc(-c2n(Cc3ccc4ccccc4n3)cc[n+]2Cc2ccc3ccccc3c2)cc1`, for which the growth is 3.57% (active).

Another experiment deals with MDA-MB-435 melanoma. The description is as above. The conditions noted are these: 10 µM unless noted.
As to `O=C(Nc1nc2ccc(C(F)(F)F)cc2s1)c1cc(Cl)ccc1O`, the growth was 10.2%.

As to `NC(N)=NC(N)=Nc1cc2ccccc2c2ccccc12`, the growth was 68.9%.

For `CC(=O)Oc1c2c(nc3c1c1ccccc1n3Cc1ccccc1)-c1ccccc1C2`, the growth is 98.2%.

For the compound `CN1C(=O)c2cc(Cl)nc3c(NC(=O)c4cccc(Cl)c4)c(Cl)c(NC(=O)c4cccc(Cl)c4)c1c23`, the growth is 3.49% (active).

Turning to `CCOCCc1c(O)nc(SC)[nH]c1=O`, the growth was 120%.

On to `COc1ccc2[nH]c(=O)c(/C=C/C(=O)/C=C/c3ccc(O)c(OC)c3)cc2c1`, for which the growth is -30% (active).

For the compound `CCOC(=O)c1c(C)nc2c(c1N)/C(=C/c1cccs1)C(=O)N2Cc1ccccc1`, the growth was 88.9%.

In the case of `O=C(CCc1nnc2sc(OCc3ccccc3)nn12)c1nc2ccc([N+](=O)[O-])cc2[nH]1`, the growth was 106%.

Turning to `COc1ccc2c(c1)Oc1nc(N)c(C#N)c(N)c1C2Sc1ccc(O)cc1` (centres undefined), the growth is 99.5%.

For `O=C(Nc1nccs1)c1noc2ccccc12`, the growth was 105%.

Regarding `Cc1cccc(C)c1NCc1nnc(-c2ccco2)o1`, the growth was 103%.

Turning to `CCOC(=O)C1=C(C)n2nc(CC#N)c(C#N)c2NC1c1ccc(Cl)cc1` (centres undefined), the growth was 100%.

In the case of `CCOc1ccccc1C(=O)/C=C/c1cc2ccccc2[nH]c1=O`, the growth is 5.11% (active).

As for `COc1cc(NC(=O)Nc2cnc(Nc3ccc(N4CCOCC4)cc3)nc2Oc2ccc(F)cc2)cc(OC)c1`, the growth is 88.3%.

With `Cc1cc(Cl)cc(CN(Cc2ccccc2)Cc2c(O)ccc3ccccc23)c1O`, the growth was 112%.

As to `NC[C@@H]1CCN(c2cc3c(cc2F)c(=O)n(N)c(=O)n3Cc2ccc(-c3ccccc3)cc2)C1`, the growth is 76.6%.

Regarding `O=C(/C(=C/c1ccc([N+](=O)[O-])cc1)SCc1ccc(F)cc1)c1ccc(Cl)cc1`, the growth is 43.9%.

Turning to `COc1ccc(Cl)c([N+](=O)[O-])c1`, the growth was 99.6%.

In the case of `COc1cc(C)ccc1Oc1nc(Nc2ccc(N3CCOCC3)cc2)ncc1N=Cc1cc(C(F)(F)F)cc(C(F)(F)F)c1`, the growth is 65.1%.

In the case of `c1ccc(-c2cn3ccnc3c(-c3ccc4c(c3)ncn4C3CCCCC3)n2)cc1`, the growth was 99.5%.

For the compound `Nc1c(C(=O)Nc2cccc3ccccc23)sc2nc3c(cc12)COCC3`, the growth was -1.93% (active).

As for `O=C1CCC23OC(C(O)c4ccccc4N12)C1C(Br)=NOC13` (centres undefined), the growth is 96.2%.

Regarding `O=Cc1[nH]c(Sc2ccccc2)c2ccccc12`, the growth is 81.7%.

As to `CCOC(=O)c1sc(/N=C2\NC(=O)/C(=C/c3ccc(N4CCN(C)CC4)cc3)S2)nc1C`, the growth was 106%.

For the compound `COc1cc(C2=NN(c3ccccc3)C(c3cccc(Nc4ccnc5cc(C(F)(F)F)ccc45)c3)C2)cc(OC)c1OC` (centres undefined), the growth was 104%.

For `COc1ccc(-c2cc(-c3nnc(SCC(=O)Nc4ccc(/C(C)=N\O)cc4)n3-c3ccccc3)c3cc(OC)ccc3n2)cc1`, the growth was 79.2%.

As to `COc1ccc(OCC(=O)OC(C)C)cc1`, the growth was 101%.

In the case of `CC1=C(CCCOC(=O)NCCCl)C2=C(C)C3(CC3)[C@@](C)(O)C(=O)C2=C1`, the growth is 84.8%.

As to `Nc1ccccc1NS(=O)(=O)c1ccc(Cl)cc1`, the growth is 90.6%.

In the case of `N#Cc1ccc(C2C3=C(CCCC3=O)OC3=C2C(=O)c2ccccc2C3=O)cc1` (centres undefined), the growth was -77% (active).

Consider `C=CCn1c(SCC(=O)Nc2ccc(C(=O)/C=C/c3cc(OC)c(OC)c(OC)c3)cc2)nnc1-c1ccccc1`, for which the growth was 50%.

On to `NS(=O)(=O)c1ccc(C2C3=C(CCCC3=O)OC3=C2C(=O)c2ccccc2C3=O)cc1` (centres undefined), for which the growth is -93% (active).

Turning to `COc1ccc2nc3nc4ccc[nH]c4cc3c2c1`, the growth is 101%.

Regarding `COc1ccc(Nc2nc(SCC(C)C)nc(-c3ccc(F)cc3)c2C#N)cc1`, the growth was 9.54% (active).

For `NC(=O)CN1C(=O)c2ccccc2C1=O`, the growth is 106%.

Turning to `COc1cccc(C(=O)OCCn2nc3c4c(cccc42)C(=O)c2ccccc2-3)c1O`, the growth is 6.92% (active).

Turning to `c1ccc(-c2n(Cc3ccc4ccccc4n3)cc[n+]2Cc2ccc3ccccc3c2)cc1`, the growth was 2.12% (active).
